FLuc counter: inhibits or activates purified firefly luciferase, miR-21 counter-screen | purified FLuc, Km substrates, luminescence inhibition | hit rate 6.9% among 360,000 | Potency, µM (highest dose often 57.5 µM), for the others: at the top dose activity change, negative = inhibition, usual class: inhibitors;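 also: plate controls were vehicle for no effect and reference inhibitor for full effect; nearly all actives have a fitted effect of over 55% in size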
Target sequence (P08659 whole entry, looked up): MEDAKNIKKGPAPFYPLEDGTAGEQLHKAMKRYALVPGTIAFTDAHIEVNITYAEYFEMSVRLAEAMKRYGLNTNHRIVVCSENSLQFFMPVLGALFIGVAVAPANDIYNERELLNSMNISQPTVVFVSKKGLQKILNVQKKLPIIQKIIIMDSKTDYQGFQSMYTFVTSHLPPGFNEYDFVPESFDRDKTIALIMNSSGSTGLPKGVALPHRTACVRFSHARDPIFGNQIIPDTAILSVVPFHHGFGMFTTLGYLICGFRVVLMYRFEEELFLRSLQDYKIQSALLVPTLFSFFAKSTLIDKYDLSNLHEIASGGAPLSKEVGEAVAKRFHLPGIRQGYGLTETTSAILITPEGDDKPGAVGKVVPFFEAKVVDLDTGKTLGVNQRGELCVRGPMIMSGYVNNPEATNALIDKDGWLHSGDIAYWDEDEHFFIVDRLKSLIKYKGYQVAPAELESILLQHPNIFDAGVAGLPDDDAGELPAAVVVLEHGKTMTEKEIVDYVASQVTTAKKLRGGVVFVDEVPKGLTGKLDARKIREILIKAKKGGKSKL
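Biochemical qHTS of compounds, final roughly 60 µM downward over six points, against 10 nM purified firefly luciferase using Km concentrations of substrates (10 uM D-luciferin, 10 uM ATP) in Tris acetate pH 7.5 buffer; luminescence output.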
SMN2 splice up: enhancers of SMN2 splice variant expression. hit rate 2.8% among 210,000. HEK293 SMN2-luciferase splicing reporter, luminescence, 30-36 h. Potency, µM (top dose mostly 46.1 µM), for inactives: top-dose activity change, positive = activation, actives largely listed as activators; also: % of control where 0% means no effect; nearly all actives have a fitted effect of over 55% in size
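qHTS luciferase splicing reporter: luminescence rises when SMN2 exon 7 is included in transfected HEK293 cells. Compound exposure lasted 30-36 h at 37C, with 4.5 mM final sodium butyrate as control, followed by a ONE-Glo read.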
NPC1 promoter act: activates the NPC1 promoter | Huh7 NPC1 promoter luciferase reporter, 24 h | Potency, µM (series often up to 9.22 µM), inactives show top-dose activation, actives largely listed as activators | hit rate 2.4% among 320,000; also: % of control where 0% means no effect; nearly all actives have a fitted effect of over 60% in size
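Luminescence from an NPC1 promoter-driven luciferase reporter in stably transfected Huh7 cells was measured after 24 h compound treatment at 37 °C, followed by 10 min ambient incubation with luciferase detection reagent.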
ELG1 repair inh: ELG1-dependent DNA repair inhibition; HEK293T ELG1-luciferase reporter, luminescence, 16 h; DNA damage induced by 5-fluorouridine; Potency, µM (highest dose often 46.1 µM), for the others: at the highest dose activity change, negative = inhibition, most hits filed as inhibitors; hit rate 2.3% among 330,000; AID 504467; also: % is scaled to controls: 0 for no effect and ±100 for the full control effect; nearly all actives have a fitted effect of over 55% in size
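5-Fluorouridine DNA damage + compound/DMSO, 2,000 cells/well, 16 h, 37 °C/5% CO2. ONE-Glo, 30 min RT, luminescence. Readout = decrease in reporter signal.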
ELG1 genotoxic: induces genotoxicity in HEK293T cells with luciferase-tagged ELG1; HEK293T ELG1-luciferase reporter, luminescence, 16 h; Potency, µM (series often up to 46 µM), for the others: at the top dose activity change, positive = activation, hits mostly activators; hit rate 1.3% among 330,000; AID 504466; also: % of control where 0% means no effect; nearly all actives have a fitted effect of over 60% in size
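16 hr compound incubation (37 °C, 5% CO2) of HEK293T cells carrying luciferase-tagged ELG1; luciferase then measured by ONE-Glo luminescence after 30 min at RT.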
Rab9 promoter act: activators of Rab9 promoter; Potency, µM (top dose mostly 9.22 µM), inactives show top-dose activation, negative = inhibition, most hits filed as activators; hit rate 2.8% among 320,000; Huh7 Rab9 promoter-luciferase reporter, luminescence, 24 h; also: % of control where 0% means no effect; nearly all actives have a fitted effect of over 60% in size
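Cell-based reporter: Huh7 stable for Rab9 promoter-driven luciferase, plated in reduced-serum medium with 10% FBS at 1500 cells/well, compound-treated 24 h at 37 °C, luminescence read after 10 min reagent.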
Active calls of the source: *. Compounds with a hit are over-represented: about 9.3% of the library has one in this group of screens. Calls follow the shape of the dose curve; as a rule, active = well fitted curve in the direction sought with a large enough effect; inconclusive = small, poorly fitted or top-dose-only effect, or another doubt; inactive = no such curve, though single readings can be large; an effect the other way counts as inactive or inconclusive. Potency is read from the fitted curve at half-maximal effect.

How did COc1cccc(OC)c1C(=O)Nc1cccc(-c2cn3ccsc3n2)c1 do in these assays?
FLuc counter: 24µM*

What do the screens show for `Cc1cccc(C)c1NC(=O)NCCc1c[nH]c2ccccc12`?
FLuc counter: -5%; SMN2 splice up: -9%

How did CC(=O)NC(=O)c1cnn(-c2ccccc2)c1N do in these assays?
FLuc counter: 3%; NPC1 promoter act: -2%; ELG1 repair inh: 6%; ELG1 genotoxic: 0%; Rab9 promoter act: 2%

Results for S=C(c1ccc(OCc2ccccc2)cc1)N1CCCC1 ?
FLuc counter: 19µM*; NPC1 promoter act: inconclusive; ELG1 repair inh: inconclusive; ELG1 genotoxic: inconclusive; Rab9 promoter act: inconclusive

What do the screens show for `COc1ccc(S(=O)(=O)N2CCC3(CC2)OCCN3S(=O)(=O)c2ccc(C)cc2)cc1OC`?
FLuc counter: 11%; NPC1 promoter act: 0%; ELG1 repair inh: inconclusive; ELG1 genotoxic: 9%; Rab9 promoter act: -4%

Results for CC(=O)Nc1ccc(/C=N/N2C(C)CCCC2C)cc1 (configuration not stated) ?
FLuc counter: 1%; SMN2 splice up: -29%; NPC1 promoter act: 11%; ELG1 repair inh: 16%; ELG1 genotoxic: 7%; Rab9 promoter act: 16%

How did O=C(NNC(=O)c1ccccc1Br)c1ccncc1 do in these assays?
FLuc counter: -5%; NPC1 promoter act: -2%; ELG1 repair inh: 1%; ELG1 genotoxic: 5%; Rab9 promoter act: 6%

What do the screens show for `N#CCCn1cc(C(=O)Nc2ccc(C(=O)O)cc2)c(-c2cccc(Br)c2)n1`?
FLuc counter: -8%; NPC1 promoter act: -1%; ELG1 repair inh: 6%; ELG1 genotoxic: 0%; Rab9 promoter act: -1%

Results for Cc1cccc(NC(=O)c2cnc3sccn3c2=O)c1C ?
FLuc counter: 2.7µM*; SMN2 splice up: 5.6µM*; NPC1 promoter act: inconclusive; ELG1 repair inh: inconclusive; ELG1 genotoxic: 4.1µM*; Rab9 promoter act: 1.1µM*

What do the screens show for `COc1cc(C)c(NC(=O)COc2cccc3c2OC(C)(C)C3)cc1OC`?
FLuc counter: -1%; NPC1 promoter act: -4%; ELG1 repair inh: 18µM*; ELG1 genotoxic: -12%; Rab9 promoter act: -15%

What do the screens show for `CC(C)Cn1nc(C(=O)Nc2cccc(C(=O)NC3CC3)c2)c2ccccc2c1=O`?
NPC1 promoter act: 2%; ELG1 repair inh: 16µM*; ELG1 genotoxic: -5%; Rab9 promoter act: -2%

How did O=C(N/N=C\c1ccc([N+](=O)[O-])s1)C1COc2ccccc2O1 (configuration not stated) do in these assays?
FLuc counter: 4%; NPC1 promoter act: inconclusive; ELG1 repair inh: inconclusive; ELG1 genotoxic: -14%; Rab9 promoter act: 1.1µM*

What do the screens show for `CC1CC1C(=O)OCC(=O)Nc1cccc([N+](=O)[O-])c1` (configuration not stated)?
FLuc counter: -15%; SMN2 splice up: 2%; NPC1 promoter act: -1%; ELG1 repair inh: 9%; ELG1 genotoxic: 4%; Rab9 promoter act: 6%

How did CCOc1ccc2oc(C(=O)N(C)CCc3ccc(OC)c(OC)c3)c(C)c2c1 do in these assays?
FLuc counter: -3%; NPC1 promoter act: 1%; ELG1 repair inh: 18µM*; ELG1 genotoxic: 0%; Rab9 promoter act: 15%

How did O=C(Nc1ccc(Br)cc1)C(c1ccccc1)c1ccccc1 do in these assays?
FLuc counter: -2%; SMN2 splice up: -9%; NPC1 promoter act: -3%; ELG1 repair inh: -2%; ELG1 genotoxic: -4%; Rab9 promoter act: 1%

How did c1ccc(Nc2nc(-c3ccccn3)cs2)cc1 do in these assays?
FLuc counter: 3.8µM*; SMN2 splice up: 13µM*

How did CC(=O)c1c(C)[nH]c(C(=O)OCC(=O)Nc2cc(Cl)ccc2[N+](=O)[O-])c1C do in these assays?
FLuc counter: -2%; NPC1 promoter act: -2%; ELG1 repair inh: 18µM*; ELG1 genotoxic: -6%; Rab9 promoter act: -2%

Results for CCOC(=O)/C=C(\C)N1N=C(c2ccccc2)CC1c1ccccc1 (configuration not stated) ?
FLuc counter: 17µM*; SMN2 splice up: inconclusive; NPC1 promoter act: 8%; ELG1 repair inh: inconclusive; ELG1 genotoxic: -9%; Rab9 promoter act: inconclusive

How did CCC1CCc2sc(C(=O)NNC(=S)NCC3CCCO3)cc2C1 (configuration not stated) do in these assays?
FLuc counter: -18%; NPC1 promoter act: -5%; ELG1 repair inh: 9%; ELG1 genotoxic: 0%; Rab9 promoter act: 1%

What do the screens show for `NC(=O)CSc1nnc(NC(=O)c2ccc(S(=O)(=O)N3CCCCC3)cc2)s1`?
FLuc counter: -14%; NPC1 promoter act: -4%; ELG1 repair inh: -1%; ELG1 genotoxic: -2%; Rab9 promoter act: 0%

Results for CC(NC(=O)CN1C(=O)NC(C)(c2cccc3ccccc23)C1=O)c1ccccc1 (configuration not stated) ?
FLuc counter: 3%; NPC1 promoter act: -2%; ELG1 repair inh: 7%; ELG1 genotoxic: -21%; Rab9 promoter act: -3%

How did Oc1ccc(-c2nc3ccccc3s2)cc1 do in these assays?
FLuc counter: 1.9µM*; NPC1 promoter act: 2.8µM*; ELG1 repair inh: inconclusive; ELG1 genotoxic: 3.7µM*; Rab9 promoter act: 2.8µM*

What do the screens show for `Cc1ccc(C)c(NC(=O)C2CCCN2C(=O)NC2CCCCC2)c1` (configuration not stated)?
FLuc counter: -2%; NPC1 promoter act: -6%; ELG1 repair inh: 0%; ELG1 genotoxic: 2%; Rab9 promoter act: -4%

What do the screens show for `CCOC(=O)c1ccc(NC(=O)CSc2nnc(CNC(=O)c3ccco3)o2)cc1`?
FLuc counter: 6%; NPC1 promoter act: 0%; ELG1 repair inh: 13%; ELG1 genotoxic: 4%; Rab9 promoter act: -3%

Results for Cc1cc(=O)oc2cc(NC(=O)c3c(Cl)cnn3C)ccc12 ?
FLuc counter: -6%; NPC1 promoter act: 30%; ELG1 repair inh: 0%; ELG1 genotoxic: inconclusive; Rab9 promoter act: 23%

How did CC1CCN(c2ccc(C(=O)NCc3cccs3)cn2)CC1 do in these assays?
FLuc counter: 24µM*; SMN2 splice up: 15%; NPC1 promoter act: inconclusive; ELG1 repair inh: inconclusive; ELG1 genotoxic: inconclusive; Rab9 promoter act: inconclusive

How did CC1CCCC(C)N1C(=O)COC(=O)c1cc(-c2cccs2)nn1-c1ccccc1 (configuration not stated) do in these assays?
FLuc counter: 4%; NPC1 promoter act: 0%; ELG1 repair inh: -1%; ELG1 genotoxic: -5%; Rab9 promoter act: -1%
